Several values for one entry are separate records, joined by “and”; a condition that tells them apart may be missing. Equal values may be shown once.
test system: H9c2; assay: cardiomyocyte survival under oxidative or metabolic stress – cell-based, panel, H9c2 and HL-1, ATP luminescence, set 2, SAR follow-up (AID 651871); details: H9c2/HL-1 cardiomyocytes, H2O2 oxidative stress, with H2O2, run 2, at 79 µM (top of the series);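 note: cells exposed to stressor for 2 h before ATP readout; reference of the scale not given here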

**Q.** With `COc1ccc2c(c1OC)C(=O)N1c3ccccc3C(=O)N(Cc3cccc(Cl)c3Cl)C21` (centres undefined) as the compound, how does the activity (protection/inhibition) read?
**A.** The activity (protection/inhibition) was 101% and 61%.

**Q.** How did the activity (protection/inhibition) turn out when `CCOC(=O)c1cccc(NC(=O)CNC(=O)c2cc(-c3cc(OC)c(OC)c(OC)c3)nc3ccccc23)c1` was run?
**A.** The activity (protection/inhibition) was 114%.

**Q.** Which activity (protection/inhibition) does the source give for `COc1ccc2nc(-c3cc(OC)c(OC)c(OC)c3)cc(C(=O)NCC(=O)Nc3ccc(C(C)=O)cc3)c2c1` here?
**A.** Its activity (protection/inhibition) is 122% and 100%.

**Q.** `COc1cc(-c2cc(C(=O)Nc3cccc(C(=O)NCc4ccccc4)c3)c3ccccc3n2)cc(OC)c1OC` was tested. Which activity (protection/inhibition) did it give?
**A.** Its activity (protection/inhibition) is 119%.

— PubChem BioAssay AID651871 (Sanford-Burnham Center for Chemical Genomics, 2012)
